We go through 40 compounds from PubChem BioAssay (EPA / NIEHS).

The structures appear in SMILES notation. Activity calls are given as the source filed them. How the source made its calls: active means hit-call score of the fitted dose curve at least 0.9, where 1 is the maximum; inactive means score below 0.9.

Read-out in this experiment: matrix metalloproteinase-10 (MMP10), MMP10 (gene 4319)
As to the kind of experiment: LTEA_HepaRG_MMP10: Life Technologies and Expression Analysis (LTEA) Assay for matrix metalloproteinase-10 (MMP10) using HepaRG (AID 2283517). The settings on record: mRNA level, 48 h; actives raise or lower the signal. Here is the method: LTEA_HepaRG is a cell based, multiplexed-readout assay that uses HepaRG, a human liver cell line, with measurements taken at 48 hours after chemical dosing on a 96-well plate.LTEA_HepaRG_MMP10 is one of 102 assay component(s) measured in the LTEA HepaRG cell culture assay. It is a marker of Fibrosis.Data from the assay component LTEA_HepaRG_MMP10 was analyzed into 1 endpoint. This assay endpoint, LTEA_HepaRG_MMP10, was analyzed with bidirectional fitting relative to DMSO as the negative control and baseline of activity. Using a type of inducible reporter, measures of mRNA induction for gain or loss-of-signal activity can be used to understand regulation of transcription factor activity. To generalize the intended target to other relatable targets, this assay endpoint is annotated to the protease intended target family, where the subfamily is matrix metalloproteinase.
A total of 1060 chemcials from the ToxCast library were tested in eight-point concentration-response experiments. Cell culture and cytotoxicity assays were conducted at Thermo Fisher Scientific's Custom Services facility (Madison, WI). A single lot of human HepaRG cells (Thermo Fisher Scientific, Frederick, MD) was used for the cell culture experiments. 96-well format collagen type I coated plates of human HepaRG cells were prepared using established methods. Briefly, cryopreserved HepaRG cells were thawed, plated at a density of approximately 100,000 cells/well in HepaRG Thaw, Plate, and General Purpose media (HPRG770, Thermo Fisher Scientific), and incubated for 48 hours. 0.5% DMSO was selected as vehicle control to balance the requisite need of DMSO in HepaRG cultures to maintain differentiation (for example, baseline metabolism, proportions of hepatocytes vs. cholangiocytes), while enabling further hepatic receptor pathway activation (for example, PXR and CAR) in response to chemical exposure. 48 hours after plating, the culture medium was replaced with HepaRG Serum-Free Incudtion Media. Cells were exposed to each test chemical in duplicate and maintained in CO2 incubators for another 48 hours. Chemical plates were thawed to room temperature and 200x concentrations of treatment groups were prepared. 8-point conentration-reponse curves were made with the highest exposure at 100 uM, followed by half-log dilutions, all in 0.5% DMSO. Each test plate contained variouse controls, induction positive controls (1mM phenobarbital), cytotoxicity positive controls ([…] aflatoxin B1), vehicle controls (0.5% DMSO), and total lysis controls (0.5% DMSO). Cell morphology images were taken using an Essen IncuCyte FLR automated microscope, with six 96-well plates imaged in about 24 minutes. Images were captured and exported and JPEG files. Spent culture media was transfered to black-well plates for the LDH assay, and remaining media was sorted at -80 C for later use. Cells were treated with RLT buffer and frozen until shipped for gene expression analysis. Total RNA was isolated from the cell suspension in 75 uL of Buffer RLT (Qiagen, Germantown, MD 20874) by Quintiles/Expression Analysis (Durham, NC) using a custom isolation procedure. Total RNA from each plate well was transferred to a preamplification plate. Fluidigm's 96.96 Dynamic ArrayTM (Fluidigm, Amsterdam, the Netherlands) technology was used for gene expression analyses by quantitative reverse transcription polymerase chain reaction (qRT-PCR, performed by Quintiles/Expression Analysis, Durham, NC)89. Standard TaqManTM Assays (Applied Biosystems/ThermoFisher Scientific, Foster City, CA) were used to assess the expression of 93 genes selected based on their selectivity and sensitivity to important hepatic receptors known to be modulated by environmental chemicals; importance in human hepatocyte functionality; and hepatotoxicity. […]
Consider `OCCCl`, for which the compound was called inactive.
With `Nc1ccc([N+](=O)[O-])cc1`, the compound was classed as inactive.
Still for that read-out and setting: for `C[N+](C)(C)CC1CO1` (stereo not given) the value was “inactive”.
In the case of `C1=Cc2cccc3cccc1c23`, the call was inactive.
As for `CCCCOC(=O)c1ccccc1C(=O)OCc1ccccc1`, the compound was called inactive.
The same measure, in the same setting: under `Brc1ccc(Oc2ccccc2)cc1` stands “inactive”; under `C[C@]12C=CC3=C4CCC(=O)C=C4CC[C@H]3[C@@H]1CC[C@@H]2O`, “inactive”.
On the same count and under the same terms, for `CC(C)(C)OOC(=O)c1ccccc1` the value was “inactive”; for `Cc1ccc([N+](=O)[O-])cc1`, “inactive”.
On the same count and under the same terms, for `O=P(OCCCl)(OCCCl)OCCCl` the value was “inactive”; for `O=[N+]([O-])c1ccc(Oc2ccc(Cl)cc2Cl)cc1`, “inactive”.
With `COc1cc(C=O)cc2c1[C@H](COC(N)=O)[C@]1(OC(C)=O)ON2C[C@H]2[C@@H]1N2C(C)=O`, the AC50 was 1.58 µM (active).
`COC(=O)c1ccccc1N`: the compound was classed as inactive.
For `CCNS(=O)(=O)C(F)(F)C(F)(F)C(F)(F)C(F)(F)C(F)(F)C(F)(F)C(F)(F)C(F)(F)F`, the compound was classed as inactive.
For the compound `CCCCCCCCOC(=O)c1ccc(C(=O)OCCCCCCCC)c(C(=O)OCCCCCCCC)c1`, the outcome was inactive.
On the same count and under the same terms, for `CCCCCCCCCCCCCN1CC(C)OC(C)C1` (stereo not given) the value was “inactive”.
With `CCC[CH2][Sn]([Cl])([CH2]CCC)[CH2]CCC`, the AC50 is 1.73 µM (active).
Consider `COP(=S)(OC)SCN1C(=O)c2ccccc2C1=O`, for which the compound was classed as inactive.
Still for that read-out and setting: for `O=Cc1ccco1` the value was “inactive”; for `O=C(Nc1ccccc1)c1ccccc1I`, “inactive”.
For the compound `Cc1cccc(N)c1N`, the compound was classed as inactive.
Same read-out and setting: under `CCC(C)c1ccc(O)cc1` (stereo not given) stands “inactive”.
Take `Cc1ccc(N)c(N)c1`: the compound was classed as inactive.
On the same count and under the same terms, under `OCCOCCO` stands “inactive”.
As to `O=C(N[C@H](c1ccccc1)[C@@H]1CN2CCC1CC2)c1c(Cl)ccc(C(F)(F)F)c1Cl`, the AC50 was 69.4 µM (active).
`[O-][Cl+]O`: the result was inactive.
In the case of `Clc1ccc(C(c2ccc(Cl)cc2)C(Cl)(Cl)Cl)cc1`, the call was inactive.
For the compound `CC(C)(O)c1cnn2c(-c3ccc(F)c(-c4c(F)cccc4C#N)c3)cnc2n1`, the compound was called inactive.
For `CCCCC(CC)COC(=O)c1ccc(C(=O)OCC(CC)CCCC)c(C(=O)OCC(CC)CCCC)c1` (stereo not given), the outcome was inactive.
On to `Cc1ccc(N=C=O)cc1N=C=O`, for which the AC50 is 27 µM (active).
As to `O=C(Oc1ccc(Br)cc1)N1CCN2CCC1CC2`, the compound was classed as inactive.
With `O=C1CCCO1`, the call was inactive.
For the compound `CCOc1cccc(C2(N3CCN(c4ccccc4)CC3)CCC(C)CC2)c1` (stereo not given), the compound was classed as inactive.
Turning to `ClC1=C(Cl)C2(Cl)C3C(Cl)C=CC3C1(Cl)C2(Cl)Cl` (stereo not given), the outcome was inactive.
The same measure, in the same setting: for `CN(C)C(=O)Nc1ccc(Cl)cc1` the value was “inactive”; for `Cc1ccc(N)cc1`, “inactive”; for `CCC12COCN1COC2`, “inactive”.
On to `c1ccc(C2CO2)cc1` (stereo not given), for which the compound was classed as inactive.
For the compound `CCOC(=O)[C@]1(c2ccccc2)Oc2ccccc2[C@@H]1N`, the AC50 was 92.9 µM (active).
Consider `N#CC(Br)(Br)C(N)=O`, for which the outcome was inactive.

For orientation: AC50 means the concentration at which the activity in the assay is half-maximal.
